PMC11006913
Where a chain is given by its changes, count along the chain named.

target: T1, SIX6 (Homo sapiens, UniProt O95475 114-200, L143I); experiment: PBM; 200 nM protein, PBS; conditions: dsDNA, one strand shown
T1 sequence: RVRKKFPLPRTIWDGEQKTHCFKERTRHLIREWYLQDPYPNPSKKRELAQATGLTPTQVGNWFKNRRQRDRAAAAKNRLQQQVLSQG

Row | Sequence | binding signal
1 | CCAGTGCG | 9.05 upbm affinity estimate (log intensity, higher = more binding, comparable within an allelic series)
2 | GATATCCA | 10.3 upbm affinity estimate (log intensity, higher = more binding, comparable within an allelic series)
3 | ATATCATG | 10.4 upbm affinity estimate (log intensity, higher = more binding, comparable within an allelic series)
4 | CATGATCA | 9.97 upbm affinity estimate (log intensity, higher = more binding, comparable within an allelic series)
5 | GTGATATA | 10.4 upbm affinity estimate (log intensity, higher = more binding, comparable within an allelic series)
6 | GGCCCCAA | 8.81 upbm affinity estimate (log intensity, higher = more binding, comparable within an allelic series)
7 | AGTATCAT | 10.6 upbm affinity estimate (log intensity, higher = more binding, comparable within an allelic series)
8 | AGGGTATC | 10.4 upbm affinity estimate (log intensity, higher = more binding, comparable within an allelic series)
9 | AGGGCCCG | 8.9 upbm affinity estimate (log intensity, higher = more binding, comparable within an allelic series)
10 | GGCCTCCA | 8.9 upbm affinity estimate (log intensity, higher = more binding, comparable within an allelic series)
11 | ACTGCCGG | 9.19 upbm affinity estimate (log intensity, higher = more binding, comparable within an allelic series)
12 | GGCCCCGA | 8.91 upbm affinity estimate (log intensity, higher = more binding, comparable within an allelic series)
13 | GCCAGTCC | 9.03 upbm affinity estimate (log intensity, higher = more binding, comparable within an allelic series)
14 | GCAGTGGC | 8.96 upbm affinity estimate (log intensity, higher = more binding, comparable within an allelic series)
15 | GCGCTGCC | 8.77 upbm affinity estimate (log intensity, higher = more binding, comparable within an allelic series)
16 | CCGGCGCC | 9.03 upbm affinity estimate (log intensity, higher = more binding, comparable within an allelic series)
17 | CAGGGCGC | 8.98 upbm affinity estimate (log intensity, higher = more binding, comparable within an allelic series)
18 | CCCCGAGG | 8.96 upbm affinity estimate (log intensity, higher = more binding, comparable within an allelic series)
19 | AGCTCCGC | 9.04 upbm affinity estimate (log intensity, higher = more binding, comparable within an allelic series)
20 | GATATCAC | 10.3 upbm affinity estimate (log intensity, higher = more binding, comparable within an allelic series)

Row | Sequence | binding signal
21 | GATACCCC | 10.5 upbm affinity estimate (log intensity, higher = more binding, comparable within an allelic series)
22 | ACTGATAC | 10.4 upbm affinity estimate (log intensity, higher = more binding, comparable within an allelic series)
23 | ATATACAC | 10.4 upbm affinity estimate (log intensity, higher = more binding, comparable within an allelic series)
24 | CGGCCTTC | 8.94 upbm affinity estimate (log intensity, higher = more binding, comparable within an allelic series)
25 | CCGGGGCC | 9.01 upbm affinity estimate (log intensity, higher = more binding, comparable within an allelic series)
26 | AGCGGCGC | 8.84 upbm affinity estimate (log intensity, higher = more binding, comparable within an allelic series)
27 | CGGTATCA | 10.4 upbm affinity estimate (log intensity, higher = more binding, comparable within an allelic series)
28 | GTATCAAA | 10.4 upbm affinity estimate (log intensity, higher = more binding, comparable within an allelic series)
29 | CAGTGGCC | 8.95 upbm affinity estimate (log intensity, higher = more binding, comparable within an allelic series)
30 | GATATCTA | 10.3 upbm affinity estimate (log intensity, higher = more binding, comparable within an allelic series)
31 | CCCTCTGC | 8.9 upbm affinity estimate (log intensity, higher = more binding, comparable within an allelic series)
32 | CGGCGGAA | 8.96 upbm affinity estimate (log intensity, higher = more binding, comparable within an allelic series)
33 | CAGTATCA | 10.3 upbm affinity estimate (log intensity, higher = more binding, comparable within an allelic series)
34 | CGCAAGCG | 9.04 upbm affinity estimate (log intensity, higher = more binding, comparable within an allelic series)
35 | AGGCGCCC | 8.66 upbm affinity estimate (log intensity, higher = more binding, comparable within an allelic series)
36 | CCGCCAGC | 9.03 upbm affinity estimate (log intensity, higher = more binding, comparable within an allelic series)
37 | ATGGCCGC | 8.82 upbm affinity estimate (log intensity, higher = more binding, comparable within an allelic series)
38 | GGATATCA | 10.4 upbm affinity estimate (log intensity, higher = more binding, comparable within an allelic series)
39 | CTCGATAC | 10.1 upbm affinity estimate (log intensity, higher = more binding, comparable within an allelic series)
40 | CGCAGCGC | 9.01 upbm affinity estimate (log intensity, higher = more binding, comparable within an allelic series)

target: T2, SIX6 (Homo sapiens, UniProt O95475 114-200, T165G); experiment: PBM; 200 nM protein, PBS; conditions: dsDNA, one strand shown
T2 sequence: T1 sequence with I30L, T52G

Row | Sequence | binding signal
41 | CCAGTGCG | 9.12 upbm affinity estimate (log intensity, higher = more binding, comparable within an allelic series)
42 | GATATCCA | 11.1 upbm affinity estimate (log intensity, higher = more binding, comparable within an allelic series)
43 | ATATCATG | 11.1 upbm affinity estimate (log intensity, higher = more binding, comparable within an allelic series)
44 | CATGATCA | 10.4 upbm affinity estimate (log intensity, higher = more binding, comparable within an allelic series)
45 | GTGATATA | 11.3 upbm affinity estimate (log intensity, higher = more binding, comparable within an allelic series)
46 | GGCCCCAA | 8.9 upbm affinity estimate (log intensity, higher = more binding, comparable within an allelic series)
47 | AGTATCAT | 11.5 upbm affinity estimate (log intensity, higher = more binding, comparable within an allelic series)
48 | AGGGTATC | 11.4 upbm affinity estimate (log intensity, higher = more binding, comparable within an allelic series)
49 | AGGGCCCG | 8.99 upbm affinity estimate (log intensity, higher = more binding, comparable within an allelic series)
50 | GGCCTCCA | 9 upbm affinity estimate (log intensity, higher = more binding, comparable within an allelic series)
51 | ACTGCCGG | 9.17 upbm affinity estimate (log intensity, higher = more binding, comparable within an allelic series)
52 | GGCCCCGA | 9.02 upbm affinity estimate (log intensity, higher = more binding, comparable within an allelic series)
53 | GCCAGTCC | 9 upbm affinity estimate (log intensity, higher = more binding, comparable within an allelic series)
54 | GCAGTGGC | 8.99 upbm affinity estimate (log intensity, higher = more binding, comparable within an allelic series)
55 | GCGCTGCC | 8.82 upbm affinity estimate (log intensity, higher = more binding, comparable within an allelic series)
56 | CCGGCGCC | 8.96 upbm affinity estimate (log intensity, higher = more binding, comparable within an allelic series)
57 | CAGGGCGC | 9.07 upbm affinity estimate (log intensity, higher = more binding, comparable within an allelic series)
58 | CCCCGAGG | 9.07 upbm affinity estimate (log intensity, higher = more binding, comparable within an allelic series)
59 | AGCTCCGC | 9.04 upbm affinity estimate (log intensity, higher = more binding, comparable within an allelic series)
60 | GATATCAC | 11.4 upbm affinity estimate (log intensity, higher = more binding, comparable within an allelic series)

Row | Sequence | binding signal
61 | GATACCCC | 11.6 upbm affinity estimate (log intensity, higher = more binding, comparable within an allelic series)
62 | ACTGATAC | 11.3 upbm affinity estimate (log intensity, higher = more binding, comparable within an allelic series)
63 | ATATACAC | 11.1 upbm affinity estimate (log intensity, higher = more binding, comparable within an allelic series)
64 | CGGCCTTC | 8.84 upbm affinity estimate (log intensity, higher = more binding, comparable within an allelic series)
65 | CCGGGGCC | 9.1 upbm affinity estimate (log intensity, higher = more binding, comparable within an allelic series)
66 | AGCGGCGC | 8.81 upbm affinity estimate (log intensity, higher = more binding, comparable within an allelic series)
67 | CGGTATCA | 11.5 upbm affinity estimate (log intensity, higher = more binding, comparable within an allelic series)
68 | GTATCAAA | 11.3 upbm affinity estimate (log intensity, higher = more binding, comparable within an allelic series)
69 | CAGTGGCC | 9.02 upbm affinity estimate (log intensity, higher = more binding, comparable within an allelic series)
70 | GATATCTA | 11.1 upbm affinity estimate (log intensity, higher = more binding, comparable within an allelic series)
71 | CCCTCTGC | 9.1 upbm affinity estimate (log intensity, higher = more binding, comparable within an allelic series)
72 | CGGCGGAA | 9.04 upbm affinity estimate (log intensity, higher = more binding, comparable within an allelic series)
73 | CAGTATCA | 11.2 upbm affinity estimate (log intensity, higher = more binding, comparable within an allelic series)
74 | CGCAAGCG | 8.96 upbm affinity estimate (log intensity, higher = more binding, comparable within an allelic series)
75 | AGGCGCCC | 8.66 upbm affinity estimate (log intensity, higher = more binding, comparable within an allelic series)
76 | CCGCCAGC | 9.05 upbm affinity estimate (log intensity, higher = more binding, comparable within an allelic series)
77 | ATGGCCGC | 8.77 upbm affinity estimate (log intensity, higher = more binding, comparable within an allelic series)
78 | GGATATCA | 11.3 upbm affinity estimate (log intensity, higher = more binding, comparable within an allelic series)
79 | CTCGATAC | 10.8 upbm affinity estimate (log intensity, higher = more binding, comparable within an allelic series)
80 | CGCAGCGC | 8.94 upbm affinity estimate (log intensity, higher = more binding, comparable within an allelic series)

target: T3, SIX6 (Homo sapiens, UniProt O95475 114-200, T139Q); experiment: PBM; 200 nM protein, PBS; conditions: dsDNA, one strand shown
T3 sequence: T1 sequence with T26Q, I30L

Row | Sequence | binding signal
81 | CCAGTGCG | 9.15 upbm affinity estimate (log intensity, higher = more binding, comparable within an allelic series)
82 | GATATCCA | 11 upbm affinity estimate (log intensity, higher = more binding, comparable within an allelic series)
83 | ATATCATG | 11.2 upbm affinity estimate (log intensity, higher = more binding, comparable within an allelic series)
84 | CATGATCA | 10.6 upbm affinity estimate (log intensity, higher = more binding, comparable within an allelic series)
85 | GTGATATA | 11.1 upbm affinity estimate (log intensity, higher = more binding, comparable within an allelic series)
86 | GGCCCCAA | 9.04 upbm affinity estimate (log intensity, higher = more binding, comparable within an allelic series)
87 | AGTATCAT | 11.4 upbm affinity estimate (log intensity, higher = more binding, comparable within an allelic series)
88 | AGGGTATC | 11.4 upbm affinity estimate (log intensity, higher = more binding, comparable within an allelic series)
89 | AGGGCCCG | 9.07 upbm affinity estimate (log intensity, higher = more binding, comparable within an allelic series)
90 | GGCCTCCA | 8.8 upbm affinity estimate (log intensity, higher = more binding, comparable within an allelic series)
91 | ACTGCCGG | 9.29 upbm affinity estimate (log intensity, higher = more binding, comparable within an allelic series)
92 | GGCCCCGA | 9.12 upbm affinity estimate (log intensity, higher = more binding, comparable within an allelic series)
93 | GCCAGTCC | 9.12 upbm affinity estimate (log intensity, higher = more binding, comparable within an allelic series)
94 | GCAGTGGC | 8.93 upbm affinity estimate (log intensity, higher = more binding, comparable within an allelic series)
95 | GCGCTGCC | 8.75 upbm affinity estimate (log intensity, higher = more binding, comparable within an allelic series)
96 | CCGGCGCC | 8.96 upbm affinity estimate (log intensity, higher = more binding, comparable within an allelic series)
97 | CAGGGCGC | 8.97 upbm affinity estimate (log intensity, higher = more binding, comparable within an allelic series)
98 | CCCCGAGG | 9.12 upbm affinity estimate (log intensity, higher = more binding, comparable within an allelic series)
99 | AGCTCCGC | 8.99 upbm affinity estimate (log intensity, higher = more binding, comparable within an allelic series)
100 | GATATCAC | 11.2 upbm affinity estimate (log intensity, higher = more binding, comparable within an allelic series)
